Source: PubChem BioAssay (NCATS)
Records with an inconclusive call do not appear. Where a call stands in place of a potency, no number is given. Values without a mark were called inactive. The source made the active and inactive calls. Calls follow the shape of the dose curve; as a rule, active = well fitted inhibition curve with a large enough effect; inconclusive = small, poorly fitted or top-dose-only effect; inactive = flat fitted curve, though single readings scatter.

Key:
TAB165 = experiment: qHTS profiling for inhibitors of Plasmodium falciparum proliferation (AID 504749); also: potency is read from the fitted curve at half-maximal effect; details: P. falciparum in erythrocytes, SYBR Green DNA, 72 h; series mostly up to 28.7 µM
Procedure, shortened: (§1)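 In a 72 h erythrocytic culture (37 C, humidified, 5% CO2) at 2.5% hematocrit and 0.3% starting parasitemia, compounds were tested; SYBR Green I in detergent lysis buffer stained parasite DNA overnight.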

CRL-7250 = normal cell line; experiment: Cytotoxic Profiling of Annotated Libraries Using Quantitative High-Throughput Screening (AID 1296008); details: Five cell lines viability, CellTiter-Glo ATP luminescence, 48-72 h; stronger effect = lower value
Procedure, shortened: (§2)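 Cytotoxicity was measured as CellTiter-Glo ATP luminescence, read after 10 min at room temperature. Compound treatment of the cells lasted 48 or 72 hr at 37 degrees Celsius in a qHTS format.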

HEK293 = experiment: as above; details: Five cell lines viability, CellTiter-Glo ATP luminescence, 48-72 h; stronger effect = lower value
Procedure, shortened: as §2

HaCat [1] = experiment: as above; details: Five cell lines viability, CellTiter-Glo ATP luminescence, 48-72 h; stronger effect = lower value
Procedure, shortened: as §2

NIH3T3 = experiment: as above; details: Five cell lines viability, CellTiter-Glo ATP luminescence, 48-72 h; stronger effect = lower value
Procedure, shortened: as §2

HACAT [2] = experiment: qHTS assay to identify novel small-molecules to repurpose for Merkel cell carcinoma treatment (AID 1296009); details: MCC and control cell lines, CellTiter-Glo viability, 72 h; at 44.8 µM (top of the series) unless noted
Procedure, shortened: (§3)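 Cell viability measured by CellTiter-Glo following 72 hr compound treatment at 37 degree celsius, with NPC and MIPE libraries tested in 8- and 11-point concentration series.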

MCC-13 = experiment: as above; details: MCC and control cell lines, CellTiter-Glo viability, 72 h; series mostly up to 46 µM
Procedure, shortened: as §3

MCC-26 = experiment: as above; details: MCC and control cell lines, CellTiter-Glo viability, 72 h; series mostly up to 46 µM
Procedure, shortened: as §3

MKL-1 = experiment: as above; details: MCC and control cell lines, CellTiter-Glo viability, 72 h; series mostly up to 46 µM
Procedure, shortened: as §3

MKL-2 = experiment: as above; details: MCC and control cell lines, CellTiter-Glo viability, 72 h; series mostly up to 46 µM
Procedure, shortened: as §3

PAD = experiment: qHTS profiling for inhibitors of Plasmodium falciparum proliferation (AID 504749); also: potency is read from the fitted curve at half-maximal effect; details: P. falciparum in erythrocytes, SYBR Green DNA, 72 h; series mostly up to 28.7 µM
Procedure, shortened: as §1

PC15 = experiment: as above; details: P. falciparum in erythrocytes, SYBR Green DNA, 72 h; series mostly up to 28.7 µM
Procedure, shortened: as §1

PC26 = experiment: as above; details: P. falciparum in erythrocytes, SYBR Green DNA, 72 h; series mostly up to 28.7 µM
Procedure, shortened: as §1

PC49 = experiment: as above; details: P. falciparum in erythrocytes, SYBR Green DNA, 72 h; series mostly up to 28.7 µM
Procedure, shortened: as §1

SC27B = experiment: as above; details: P. falciparum in erythrocytes, SYBR Green DNA, 72 h; series mostly up to 28.7 µM
Procedure, shortened: as §1

TAB109 = experiment: as above; details: P. falciparum in erythrocytes, SYBR Green DNA, 72 h; series mostly up to 28.7 µM
Procedure, shortened: as §1

TAB113 = experiment: as above; details: P. falciparum in erythrocytes, SYBR Green DNA, 72 h; series mostly up to 28.7 µM
Procedure, shortened: as §1

W2 = experiment: as above; details: P. falciparum in erythrocytes, SYBR Green DNA, 72 h; series mostly up to 28.7 µM
Procedure, shortened: as §1

HEK293T = experiment: qHTS assay to identify novel small-molecules to repurpose for Merkel cell carcinoma treatment (AID 1296009); details: MCC and control cell lines, CellTiter-Glo viability, 72 h; at 44.8 µM (top of the series) unless noted
Procedure, shortened: as §3
Also: nearly all actives have a fitted effect of over 60% in size.

## Nc1c2c(nc3c1CCC3)CCCC2
TAB165
  Potency: 11.2 µM (active)
CRL-7250
  outcome: inactive
HEK293
  max response: -2.02%
HaCat [1]
  outcome: inactive
NIH3T3
  max response: 0.339%
HACAT [2]
  outcome: inactive
MCC-13
  outcome: inactive
MCC-26
  outcome: inactive
MKL-1
  outcome: inactive
MKL-2
  outcome: inactive

## NNC(=O)CP(=O)(c1ccccc1)c1ccccc1
PAD
  Potency: inactive
PC15
  Potency: inactive
PC26
  Potency: inactive
PC49
  Potency: inactive
SC27B
  Potency: inactive
TAB109
  Potency: inactive
TAB113
  Potency: inactive
TAB165
  Potency: inactive
CRL-7250
  max response: -0.948%
HEK293
  max response: 0.687%
HaCat [1]
  outcome: inactive
NIH3T3
  max response: -3.5%
HACAT [2]
  outcome: inactive
MCC-13
  outcome: inactive
MCC-26
  outcome: inactive
MKL-1
  outcome: inactive
MKL-2
  outcome: inactive

## Cc1onc(-c2ccccc2)c1-c1ccc(S(N)(=O)=O)cc1
PAD
  Potency: inactive
PC15
  Potency: inactive
PC26
  Potency: inactive
PC49
  Potency: inactive
SC27B
  Potency: inactive
TAB109
  Potency: inactive
TAB113
  Potency: inactive
TAB165
  Potency: inactive
W2
  Potency: inactive
CRL-7250
  outcome: inactive
HEK293
  max response: -13.2%
HaCat [1]
  outcome: inactive
NIH3T3
  outcome: inactive
HACAT [2]
  outcome: inactive
MCC-13
  outcome: inactive
MKL-1
  outcome: inactive
MKL-2
  outcome: inactive

## Cc1c(N(C)C)c(=O)n(-c2ccccc2)n1C
PAD
  Potency: inactive
PC15
  Potency: inactive
PC26
  Potency: inactive
PC49
  Potency: inactive
SC27B
  Potency: inactive
TAB109
  Potency: inactive
TAB113
  Potency: inactive
TAB165
  Potency: inactive
W2
  Potency: inactive
CRL-7250
  outcome: inactive
HEK293
  max response: -3.5%
HaCat [1]
  outcome: inactive
NIH3T3
  max response: 4.65%
HACAT [2]
  outcome: inactive
MCC-13
  outcome: inactive
MCC-26
  outcome: inactive
MKL-1
  outcome: inactive
MKL-2
  outcome: inactive

## O=C(CN1CCNCC1)NC1CCCCC1
PAD
  Potency: inactive
PC15
  Potency: inactive
PC26
  Potency: inactive
PC49
  Potency: inactive
SC27B
  Potency: inactive
TAB109
  Potency: inactive
TAB113
  Potency: inactive
TAB165
  Potency: inactive
W2
  Potency: inactive
CRL-7250
  max response: -5.07%
HEK293
  max response: -4.92%
HaCat [1]
  max response: 0.716%
NIH3T3
  outcome: inactive; activator
MCC-13
  outcome: inactive
MCC-26
  outcome: inactive
MKL-1
  outcome: inactive
MKL-2
  outcome: inactive

## O=C(OOC(=O)c1ccccc1)c1ccccc1
PAD
  Potency: inactive
PC15
  Potency: inactive
PC26
  Potency: inactive
PC49
  Potency: inactive
SC27B
  Potency: inactive
TAB109
  Potency: inactive
TAB113
  Potency: inactive
TAB165
  Potency: inactive
W2
  Potency: inactive
CRL-7250
  outcome: inactive
HEK293
  max response: 2.9%
HaCat [1]
  max response: -8.52%
NIH3T3
  outcome: inactive
MCC-13
  outcome: inactive
MCC-26
  outcome: inactive
MKL-1
  outcome: inactive
MKL-2
  outcome: inactive

## CC[C@H](C)[C@H](N)C(=O)O
CRL-7250
  max response: -1.3%
HEK293
  max response: -2.12%
HaCat [1]
  outcome: inactive
NIH3T3
  max response: -5.18%
HACAT [2]
  outcome: inactive
MCC-13
  outcome: inactive
MCC-26
  outcome: inactive
MKL-1
  outcome: inactive
MKL-2
  outcome: inactive

## CCOC(=O)OC(C)OC(=O)[C@@H]1N2C(=O)[C@@H](NC(=O)[C@H](N)c3ccccc3)[C@H]2SC1(C)C (stereo partly drawn)
CRL-7250
  max response: -4.78%
HEK293
  max response: -9.36%
HaCat [1]
  outcome: inactive
NIH3T3
  outcome: inactive
HACAT [2]
  outcome: inactive
MCC-13
  outcome: inactive
MCC-26
  outcome: inactive
MKL-1
  outcome: inactive
MKL-2
  outcome: inactive

## CN1C[C@@H]2C[C@H]1CN2c1cc2c(cc1F)c(=O)c(C(=O)O)cn2C1CC1
PAD
  Potency: inactive
PC49
  Potency: inactive
TAB113
  Potency: inactive
W2
  Potency: 0.953 µM (active)
CRL-7250
  max response: 2.35%
HEK293
  max response: -22.9%
HaCat [1]
  outcome: inactive
NIH3T3
  max response: -10.1%
HACAT [2]
  outcome: inactive [at 17.4 µM]
MCC-13
  outcome: inactive
MCC-26
  outcome: inactive
MKL-1
  outcome: inactive
MKL-2
  outcome: inactive

## CNc1c2c(nn1C)CCCC2
PAD
  Potency: inactive
PC15
  Potency: inactive
PC26
  Potency: inactive
PC49
  Potency: inactive
SC27B
  Potency: inactive
TAB109
  Potency: inactive
TAB113
  Potency: inactive
TAB165
  Potency: inactive
W2
  Potency: inactive
CRL-7250
  max response: 2.3%
HEK293
  max response: -6.59%
HaCat [1]
  outcome: inactive
NIH3T3
  max response: 4.21%
HACAT [2]
  outcome: inactive
MCC-13
  outcome: inactive
MCC-26
  outcome: inactive
MKL-1
  outcome: inactive
MKL-2
  outcome: inactive

## Cc1cc(NC(=O)C2=C(O)c3ccccc3S(=O)(=O)N2C)no1
PAD
  Potency: inactive
PC15
  Potency: inactive
PC26
  Potency: inactive
PC49
  Potency: inactive
SC27B
  Potency: inactive
TAB109
  Potency: inactive
TAB113
  Potency: inactive
TAB165
  Potency: inactive
CRL-7250
  max response: -9.44%
HEK293
  outcome: inactive
HaCat [1]
  max response: 1.12%
NIH3T3
  max response: -3.38%
HEK293T
  outcome: inactive
MCC-13
  outcome: inactive
MKL-1
  outcome: inactive
MKL-2
  outcome: inactive

## C[C@@H](c1ncncc1F)C(O)(Cn1cncn1)c1ccc(F)cc1F (stereo partly drawn)
CRL-7250
  max response: -4.65%
HEK293
  max response: 2.6%
HaCat [1]
  outcome: inactive
NIH3T3
  max response: -3.08%
HACAT [2]
  outcome: inactive
MCC-13
  outcome: inactive
MCC-26
  outcome: inactive
MKL-1
  outcome: inactive
MKL-2
  outcome: inactive

## CC(C(=O)O)c1ccc2c(c1)Cc1cccnc1O2 (stereo not drawn)
PAD
  Potency: inactive
PC15
  Potency: inactive
PC26
  Potency: inactive
PC49
  Potency: inactive
SC27B
  Potency: inactive
TAB109
  Potency: inactive
TAB113
  Potency: inactive
TAB165
  Potency: inactive
W2
  Potency: inactive
CRL-7250
  max response: -6.8%
HEK293
  outcome: inactive
HaCat [1]
  max response: -5.6%
NIH3T3
  max response: -7.1%
HEK293T
  outcome: inactive
MCC-13
  outcome: inactive
MCC-26
  outcome: inactive
MKL-1
  outcome: inactive
MKL-2
  outcome: inactive
